# According to PMC4081100, “A DNA-binding-site landscape and regulatory network analysis for NAC transcription factors in Arabidopsis thaliana”:
# Experiments:
# Experiment in all cases: universal protein binding microarray (PBM); transcription factors of Arabidopsis thaliana; high values mean tight binding
# [1] = target: GST-NTL6(1-168) (Arabidopsis thaliana, UniProt Q9SCK6 1-168); settings: protein: recombinant; tags: GST; chain copies: 2; dsDNA, one strand shown
# In short: (§1)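 Binding is expressed as the normalised enrichment score (E-score). Proteins carrying a GST tag, whether NAC-domain, full-length or DNA-binding-domain forms, were induced in cells, and zinc acetate was added for zinc-finger proteins. After purification on glutathione–Sepharose 4B and quantification by A280 or anti-GST western blot, each was applied in duplicate at 200 to 500 nM final to custom all-10-mer Agilent 4 × 180K arrays made double-stranded by primer extension. Gapped and ungapped 8-mers were scored.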
# [2] = target: T1, GST-NST2(1-184) (Arabidopsis thaliana, UniProt Q9M274 1-184); settings: protein: recombinant; tags: GST; chain copies: 2; dsDNA, one strand shown
# T1 sequence: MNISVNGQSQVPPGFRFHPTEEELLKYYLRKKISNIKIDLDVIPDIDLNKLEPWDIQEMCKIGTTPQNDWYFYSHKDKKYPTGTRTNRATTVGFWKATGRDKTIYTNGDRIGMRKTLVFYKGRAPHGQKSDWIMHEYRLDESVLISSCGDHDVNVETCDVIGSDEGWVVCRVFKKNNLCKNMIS
# In short: as §1
# [3] = target: T2, GST-NTL8 NAC domain (Arabidopsis thaliana, UniProt Q9XIN7 14-156); settings: protein: recombinant; tags: GST; chain copies: 2; dsDNA, one strand shown
# T2 sequence: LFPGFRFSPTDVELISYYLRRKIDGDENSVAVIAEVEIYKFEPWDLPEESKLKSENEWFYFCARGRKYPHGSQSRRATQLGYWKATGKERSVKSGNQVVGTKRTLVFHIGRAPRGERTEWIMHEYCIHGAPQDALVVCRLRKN
# In short: as §1
# [4] = target: T3, GST-SND1(1-203) (Arabidopsis thaliana, UniProt Q9LPI7 1-203); settings: protein: recombinant; tags: GST; chain copies: 2; dsDNA, one strand shown
# T3 sequence: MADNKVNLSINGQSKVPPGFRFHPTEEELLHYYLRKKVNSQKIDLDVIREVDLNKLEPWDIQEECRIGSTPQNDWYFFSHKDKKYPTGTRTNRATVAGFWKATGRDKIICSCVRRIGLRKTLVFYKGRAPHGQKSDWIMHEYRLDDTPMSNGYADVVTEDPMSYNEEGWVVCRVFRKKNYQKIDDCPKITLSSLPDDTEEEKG
# In short: as §1
# [5] = target: GST-WRKY1(266-371) (Arabidopsis thaliana, UniProt Q9SI37 266-371); settings: protein: recombinant; tags: GST; dsDNA, one strand shown
# Sequence of GST-WRKY1(266-371) (Q9SI37 266-371): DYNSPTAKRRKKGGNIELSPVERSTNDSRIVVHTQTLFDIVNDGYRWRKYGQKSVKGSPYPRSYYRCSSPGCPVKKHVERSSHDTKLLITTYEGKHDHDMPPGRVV
# In short: as §1
# [6] = target: T4, GST-ANAC055(1-171) (Arabidopsis thaliana, UniProt Q9LDY8 1-171); settings: protein: recombinant; tags: GST; chain copies: 2; dsDNA, one strand shown
# T4 sequence: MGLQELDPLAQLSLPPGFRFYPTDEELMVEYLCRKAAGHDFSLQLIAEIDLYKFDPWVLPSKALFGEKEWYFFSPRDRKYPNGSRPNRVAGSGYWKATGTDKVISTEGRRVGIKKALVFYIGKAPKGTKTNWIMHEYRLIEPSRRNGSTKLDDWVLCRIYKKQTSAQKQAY
# In short: as §1
# [7] = target: T5, GST-ATAF1 NAC domain (Arabidopsis thaliana, UniProt Q39013 7-158); settings: protein: recombinant; tags: GST; chain copies: 2; dsDNA, one strand shown
# T5 sequence: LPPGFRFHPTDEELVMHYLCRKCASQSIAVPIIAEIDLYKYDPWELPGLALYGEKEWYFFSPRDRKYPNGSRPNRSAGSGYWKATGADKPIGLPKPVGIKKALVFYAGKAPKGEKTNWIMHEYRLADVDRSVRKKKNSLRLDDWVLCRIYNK
# In short: as §1
# [8] = target: T6, GST-ANAC092(1-285) full length (Arabidopsis thaliana, UniProt Q9FKA0 1-285); settings: protein: recombinant; tags: GST; chain copies: 2; dsDNA, one strand shown
# T6 sequence: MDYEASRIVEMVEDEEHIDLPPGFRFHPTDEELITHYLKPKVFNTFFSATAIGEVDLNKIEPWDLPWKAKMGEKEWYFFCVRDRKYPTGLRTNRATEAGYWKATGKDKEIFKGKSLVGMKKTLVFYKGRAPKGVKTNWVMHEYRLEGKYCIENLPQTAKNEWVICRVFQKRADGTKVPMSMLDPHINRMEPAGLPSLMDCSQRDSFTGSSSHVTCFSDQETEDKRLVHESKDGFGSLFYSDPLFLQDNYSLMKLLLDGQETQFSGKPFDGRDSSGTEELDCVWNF
# In short: as §1
# [9] = target: T7, GST-ANAC019 NAC domain (Arabidopsis thaliana, UniProt Q9C932 14-162); settings: protein: recombinant; tags: GST; chain copies: 2; dsDNA, one strand shown
# T7 sequence: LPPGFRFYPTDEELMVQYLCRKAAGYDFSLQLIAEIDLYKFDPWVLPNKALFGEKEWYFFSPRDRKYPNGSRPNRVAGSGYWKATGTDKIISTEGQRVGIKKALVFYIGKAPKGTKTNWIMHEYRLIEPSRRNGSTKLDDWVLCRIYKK
# In short: as §1
# [10] = target: T8, GST-ANAC092(1-176) (Arabidopsis thaliana, UniProt Q9FKA0 1-176); settings: protein: recombinant; tags: GST; chain copies: 2; dsDNA, one strand shown
# T8 sequence: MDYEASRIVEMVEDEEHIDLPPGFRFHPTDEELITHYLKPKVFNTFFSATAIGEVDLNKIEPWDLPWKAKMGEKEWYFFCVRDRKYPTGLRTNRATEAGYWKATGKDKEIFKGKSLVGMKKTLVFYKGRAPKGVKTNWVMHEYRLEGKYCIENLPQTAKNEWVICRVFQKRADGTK
# In short: as §1
# [11] = target: T9, GST-NAP(1-166) (Arabidopsis thaliana, UniProt O49255 1-166); settings: protein: recombinant; tags: GST; chain copies: 2; dsDNA, one strand shown
# T9 sequence: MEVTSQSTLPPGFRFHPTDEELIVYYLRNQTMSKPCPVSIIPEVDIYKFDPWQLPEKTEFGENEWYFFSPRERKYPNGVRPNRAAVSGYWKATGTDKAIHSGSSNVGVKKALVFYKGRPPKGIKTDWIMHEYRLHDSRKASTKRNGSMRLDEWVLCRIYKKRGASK
# In short: as §1
# Sequence of GST-NTL6(1-168) (Q9SCK6 1-168): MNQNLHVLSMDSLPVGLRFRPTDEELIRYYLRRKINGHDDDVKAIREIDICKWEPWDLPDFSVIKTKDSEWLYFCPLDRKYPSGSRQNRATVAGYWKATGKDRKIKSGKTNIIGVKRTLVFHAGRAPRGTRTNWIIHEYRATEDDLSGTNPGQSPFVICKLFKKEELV
sequence,measurement,setting,value
CTTAAGGA,binding signal,[1],0.401 E-score
same,binding signal,[2],0.0872 E-score
same,binding signal,[3],0.179 E-score
same,binding signal,[4],0.265 E-score
same,binding signal,[5],0.07 E-score
AATTGACT,binding signal,[1],0.0713 E-score
same,binding signal,[6],0.0891 E-score
same,binding signal,[7],0.141 E-score
same,binding signal,[8],0.0602 E-score
same,binding signal,[2],0.125 E-score
same,binding signal,[4],0.0673 E-score
same,binding signal,[5],0.46 E-score
AAGTCAAG,binding signal,[1],0.113 E-score
same,binding signal,[7],0.0757 E-score
same,binding signal,[8],0.14 E-score
same,binding signal,[2],0.0657 E-score
same,binding signal,[4],0.0903 E-score
same,binding signal,[5],0.479 E-score
AGTCTACG,binding signal,[9],0.0568 E-score
same,binding signal,[4],0.115 E-score
same,binding signal,[5],0.401 E-score
AAAGTCAA,binding signal,[1],0.0854 E-score
same,binding signal,[6],0.0717 E-score
same,binding signal,[7],0.118 E-score
same,binding signal,[2],0.0787 E-score
same,binding signal,[4],0.118 E-score
same,binding signal,[5],0.49 E-score
GCTTTCCC,binding signal,[10],0.124 E-score
same,binding signal,[1],0.142 E-score
same,binding signal,[9],0.0714 E-score
same,binding signal,[8],0.117 E-score
same,binding signal,[3],0.423 E-score
same,binding signal,[4],0.0912 E-score
AGCGTTGA,binding signal,[1],0.0737 E-score
same,binding signal,[8],0.0576 E-score
same,binding signal,[2],0.0637 E-score
same,binding signal,[4],0.0527 E-score
same,binding signal,[5],0.401 E-score
GGGGAAAC,binding signal,[10],0.177 E-score
same,binding signal,[1],0.17 E-score
same,binding signal,[9],0.152 E-score
same,binding signal,[8],0.217 E-score
same,binding signal,[11],0.12 E-score
same,binding signal,[3],0.412 E-score
same,binding signal,[4],0.209 E-score
AAGGGTCA,binding signal,[1],0.0797 E-score
same,binding signal,[4],0.0922 E-score
same,binding signal,[5],0.409 E-score
CTTAGTCA,binding signal,[1],0.243 E-score
same,binding signal,[7],0.101 E-score
same,binding signal,[3],0.091 E-score
same,binding signal,[4],0.118 E-score
same,binding signal,[5],0.424 E-score
GTCAAGCA,binding signal,[8],0.106 E-score
same,binding signal,[4],0.0699 E-score
same,binding signal,[5],0.44 E-score
ACTCAACC,binding signal,[10],0.366 E-score
same,binding signal,[6],0.0786 E-score
same,binding signal,[7],0.117 E-score
same,binding signal,[8],0.408 E-score
same,binding signal,[2],0.221 E-score
same,binding signal,[4],0.381 E-score
